Bioassay records as filed in PubChem BioAssay.
HT1080 IDH1KD tx = HT-1080 IDH1 knockdown cell toxicity (counter line); Potency, µM (series often up to 46.1 µM), inactives show at the highest dose activity, negative = toxicity, hits mostly cytotoxic; 360,000 tested, 2% active; HT-1080 IDH1 knockdown viability, ATP luminescence, 48 h;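 further: 0% = DMSO wells and -100% = cell-free medium wells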
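% activity derives from luminescence (CellTiter-Glo), normalised to DMSO and no-cell wells. HT-1080-IDH1KD cells, 750/well, had 48 h compound exposure at 37 °C.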
KB-V1 cytotox = KB-V1 MDR subline cytotoxicity. Potency, µM (titrated, usually from 46.1 µM), most hits filed as cytotoxic. 400,000 tested, 3.4% active. AID 1347076. KB-V1 MDR cells viability, CellTiter-Glo, 72 h; further: on the % scale 0 is the no-effect control and ±100 the full control effect; nearly all actives have a fitted effect of over 60% in size
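KB-V1 MDR subline cells in DMEM (phenol-red free, 10% FBS) exposed to compounds in qHTS concentration series for 72 h at 37 degrees C. Viability read by CellTiter-Glo luminescence; concentration-effect curves fitted after normalization and correction.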
HepG2 viability = HepG2 cytotoxicity, counter-screen for TGF-b inhibitors | 410,000 tested, 0.76% active | AID 588856 | Potency, µM (top dose mostly 46.1 µM), for the others: top-dose activity change, negative = cytotoxicity, most hits filed as cytotoxic | HepG2 CAGA-GFP viability, ATP luminescence, 18 h
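CellTiter-Glo luminescence gave cytotoxicity after 18 hours at 37 degrees C. The cells were HepG2 CAGA-GFP in 1% FBS DMEM, stimulated with 500 pg/mL TGF-beta after compound addition. %Activity was normalised to no-cell wells (complete cell-killing) and DMSO (no toxicity), and curves were fitted and classified.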
KB-3-1 tox = KB-3-1 parental cell cytotoxicity | KB-3-1 viability, CellTiter-Glo ATP luminescence, 72 h | Potency, µM (series often up to 46.1 µM), most hits filed as cytotoxic | 400,000 tested, 1.4% active | AID 1347075; further: on the % scale 0 is the no-effect control and ±100 the full control effect; nearly all actives have a fitted effect of over 60% in size
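Cytotoxicity measured as CellTiter-Glo luminescence after 72 h at 37 C. Compound titrations were pinned onto drug-naive KB-3-1 parental adenocarcinoma cells grown in DMEM with 10% FBS, and normalized data fitted to concentration-response curves.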
HT1080NT lethal = kills 2HG-producing HT-1080-NT fibrosarcoma cells. 360,000 tested, 1.6% active. HT-1080-NT fibrosarcoma viability, CellTiter-Glo ATP luminescence, 48 h. Potency, µM (top dose mostly 46.1 µM), without a hit: at the highest dose activity, negative = less viability, actives largely listed as cytotoxic. AID 686970;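 further: NT is the 2HG producing partner of a matched IDH1 knockdown line; 0% = DMSO-treated cells and -100% = media-only wells without cells; nearly all actives have a fitted effect of over 55% in size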
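A 48-hour cytotoxicity screen used HT-1080-NT cells plated 2 hours before compound delivery. ATP-based CellTiter-Glo luminescence measured viability, normalized to DMSO and no-cell controls.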
TGFb SMAD3 inh = blocks TGF-b signaling. HepG2 CAGA-GFP TGF-b/SMAD3 reporter, GFP fluorescence, 18 h; TGF-beta stimulated, 500 pg/mL final. Potency, µM (series often up to 46.1 µM), inactives show at the highest dose activity, negative = inhibition, hits mostly inhibitors. 410,000 tested, 1.2% active; further: on the % scale 0 is the no-effect control and ±100 the full control effect; nearly all actives have a fitted effect of over 65% in size
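First, reporter cells (HEPG2 CAGA-GFP) rested 2 h at 37 degrees C. Next, compounds were pinned in and TGF-beta added to 500 pg/mL final. After 18 h, GFP was imaged per cell and summed per well.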
Numbers without * were called inactive; i = inactive; ? = inconclusive; / = no result given. Rows were chosen to be rich in hits. Some 6.6% of all compounds tested hit in one or more screens of this group. The call rests on the fitted dose curve; in most records, active means well fitted curve in the direction sought with a large enough effect; inconclusive means small, poorly fitted or top-dose-only effect, or another doubt; inactive means no such curve, though single readings can be large; an effect the other way counts as inactive or inconclusive. Potency means the concentration at half of the fitted maximal effect.

SMILES	HT1080 IDH1KD tx	KB-V1 cytotox	HepG2 viability	KB-3-1 tox	HT1080NT lethal	TGFb SMAD3 inh
CN(C)S(=O)(=O)N1CCCC(C(=O)c2ccc(-c3ccccc3)cc2)C1 (configuration not stated)	-1%	i	-1%	i	-1%	2%
O=C(O)c1ccc(Nc2cc(Cl)c3nonc3c2[N+](=O)[O-])cc1	6%	i	2%	i	2%	1%
COc1ccccc1CNC(=O)C(=O)NCC(c1cccs1)S(=O)(=O)c1ccc(F)cc1 (configuration not stated)	/	?	-2%	i	/	2%
CCCCNC(=O)CNC(=S)N(Cc1cc(OC)c(OC)c(OC)c1)C1CCCC1	-9%	i	26%	i	-13%	0%
Cc1nc2c(C(F)(F)F)cccc2c2c1CCS2	0%	i	3%	i	-9%	0%
CCc1nc(SCC(=O)c2ccccc2)c2ccccc2n1	-7%	i	-19%	i	-1%	-3%
Cc1cccc(N(Cc2cc3ccccc3[nH]c2=O)C(=O)c2cccc(Cl)c2)c1	/	i	-35%	i	/	-14%
CCc1ccc(Sc2cc(C(=O)O)c3ccccc3n2)cc1	/	/	-4%	/	/	-18%
Cc1ccc(CNC(=O)c2ccc3c(=O)c(O)c(-c4ccc(C)cc4)[nH]c3c2)cc1	10%	?	-33%	4.6µM*	7%	?
CCNC(=O)C(=O)NCCC1CCCCN1S(=O)(=O)c1cccs1 (configuration not stated)	0%	i	-8%	i	2%	4%
O=C(Nc1nc2nc(-c3ccccc3)cc(-c3ccccc3)n2n1)c1ccco1	26µM*	i	-22%	?	?	-5%
CCOC(=O)c1cnn2c(C(F)(F)F)cc(-c3ccc(Br)cc3)nc12	/	i	2%	i	/	14%
COC(=O)c1cc(Cl)ccc1NC(=O)Cn1c(C)cc(C)c(C#N)c1=O	/	i	10%	i	/	-2%
Oc1ccc(NCc2ccccc2OCc2ccc(Cl)cc2)cc1	/	/	13µM*	/	/	5.6µM*
COc1ccccc1C(=O)Nc1ccc(Cc2ccncc2)cc1	8%	9.2µM*	-17%	?	10%	?
CC1CCc2c(nc3nc[nH]n3c2=O)C1 (configuration not stated)	15%	i	-25%	i	12%	6%
CC1(C)CC(=O)C(N=Nc2ccc(C(F)(F)F)cc2[N+](=O)[O-])=C(O)C1	12%	i	-57%	i	11%	13µM*
O=C(CS(=O)(=O)c1ccccc1)Nc1ccc(Cl)cn1	9%	i	3%	i	27%	-2%
Cc1cccc(N2CCN(S(=O)(=O)c3ccc4c(c3)C(C(C)C)C(=O)N4)CC2)c1C (configuration not stated)	/	?	-57%	?	/	16µM*
O=C(O)c1cccc2c1C(=O)c1ccccc1C2=O	14%	i	-2%	i	?	-1%
Cc1ccc(NS(=O)(=O)c2ccc(-c3cnc(C4CC4)o3)cc2)cc1	?	?	-14%	18µM*	?	?
COc1ccc(NC(=O)CCCNC(=O)Cn2cnc3sc4c(c3c2=O)CCCC4)c(OC)c1	-2%	21µM*	3%	i	-9%	5%
CCOC(=O)c1c(C)oc2nc(C)nc(N3CCN(c4cccc(C(F)(F)F)c4)CC3)c12	/	16µM*	-34%	?	/	-12%
Cc1ccc2oc3c(c(=O)c2c1)C(c1ccccc1F)N(c1ccccn1)C3=O (configuration not stated)	/	i	-13%	i	/	6%
C=CCn1c(Sc2ccccc2)nc2c1c(=O)[nH]c(=O)n2C	-2%	2.3µM*	6%	7.3µM*	-2%	13%
SMILES	HT1080 IDH1KD tx	KB-V1 cytotox	HepG2 viability	KB-3-1 tox	HT1080NT lethal	TGFb SMAD3 inh
Oc1c(C(c2ccc(Cl)cc2)N2CCC3(CC2)OCCO3)sc2nc(-c3ccco3)nn12 (configuration not stated)	/	i	-12%	i	/	-2%
Cc1cccc(N2CCN(S(=O)(=O)c3ccc4c(c3)NC(=O)C(C)S4)CC2)c1C (configuration not stated)	?	i	0%	?	?	16µM*
CN=CC1=C(O)c2ccccc2C1=O	4%	i	3%	i	1%	18%
c1ccc(COc2ncnc3c2ncn3CCCNCc2ccc3c(c2)OCO3)cc1	-13%	i	-1%	i	-4%	-5%
O=C(Nc1ccccc1)c1cccc(S(=O)(=O)NCc2ccco2)c1	-3%	23µM*	-9%	?	14%	-8%
CCc1cc2c(-c3ccccc3)cc(=O)oc2c2c1OCN(Cc1ccc(F)cc1)C2	/	i	-4%	i	/	13%
Cc1ccccc1CSc1ccc(-c2cccs2)nn1	/	i	-32%	i	/	-14%
COc1ccc(CCNc2oc(COc3ccccc3F)nc2C#N)cc1OC	?	i	-23%	i	-8%	0%
COc1ccc2nc3cc(Cl)ccc3c(Nc3cc(C(C)C)c(O)cc3C)c2c1	?	?	-70%	?	21µM*	?
CC1(C)C(=O)N(CC(=O)Nc2cccc(F)c2)c2ccc(S(=O)(=O)N3CCCCC3)cc21	/	i	-4%	i	/	-25%
COc1ccsc1C(=O)Nc1ccc(F)cc1F	-11%	i	-27%	i	-12%	-1%
CCC1N=C(SC)NC(C)=C1C(=O)c1ccccc1 (configuration not stated)	-4%	i	6%	i	-2%	7%
COc1ccc(CN2CN=C(Nc3nc4ccccc4s3)NC2)cc1	3%	4.6µM*	3%	i	2%	-2%
O=C(NC(c1ccc(Cl)cc1)c1ccsc1)C1CCN(Cc2ccc(Oc3ccccc3)cc2)CC1 (configuration not stated)	12µM*	i	-52%	i	15µM*	-3%
CC1CCCCN1S(=O)(=O)c1ccc(C(=O)Nc2ccccc2-c2nc3ccccc3[nH]2)cc1 (configuration not stated)	-30%	23µM*	-31%	?	-13%	0%
C=CCc1c(C)nc(-c2ccccc2)nc1N/N=C(\C)c1ccc(N)cc1	1%	23µM*	-19%	?	0%	-11%
Cc1nn(-c2ccccc2)c2sc(C(=O)N3CCc4ccccc4C3)cc12	?	18µM*	-20%	i	-28%	?
CCn1c(SCC(=O)N(C)C)nc2cc(S(=O)(=O)N3CCCCC3)ccc21	-2%	21µM*	-35%	i	-5%	-8%
COc1ccc2oc(-c3cccc(NC(=O)c4ccc(C#N)cc4F)c3)nc2c1	/	i	-15%	i	/	10%
CCOC(=O)CSc1nc2nc(C)cc(C)n2n1	15%	i	-51%	i	17%	2%
